# PubChem BioAssay
# For part of these data: Potency and affinity values are given separately. The source made the active and inactive calls.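 How the source made its calls, unless noted: active means primary screen hit whose fluorescence ratio, in both repeats, exceeds the weak agonist control mean by 3 SD; inactive means the rest.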
# Tests used:
# [1] = system: TRPC4 beta (transient receptor potential cation channel C4), mouse; assay: activators of mouse TRPC4 channel, confirmation, cell-based, Fluo4 calcium, HEK293 TRPC4beta/mu-opioid, duplicates, 10 µM (AID 2426;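 active means fluorescence ratio normalized to control raised more than 50% in primary screen plus both repeat runs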;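 on activation: percent rise of integrated ratio over buffer wells lacking compound which define 0%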); conditions: Fluo4 calcium fluorescence, at 10 µM; hits give high values
# [2] = system: transient receptor potential cation channel C4 beta (TRPC4), mouse; assay: activators of mouse TRPC4 channel, confirmation, cell-based, second round, Fluo4, HEK293 TRPC4beta/mu-opioid, 1 µM (AID 2461;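 active means primary screen active and over 50% activation in each of two duplicate runs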); conditions: Fluo4 calcium fluorescence, at 1 µM; hits give high values
# [3] = system: TRPC4 (transient receptor potential cation channel C4 beta), mouse; assay: positive allosteric modulators of mouse TRPC4, confirmation, cell-based, second round, Fluo-4, HEK293 TRPC4beta/mu-opioid, 1 µM (AID 2554); conditions: DAMGO EC20, Fluo-4 calcium flux, at 1 µM; hits give high values
# [4] = system: TRPC4 beta (transient receptor potential cation channel C4), mouse; assay: positive allosteric modulators of mouse TRPC4, confirmation, cell-based, Fluo-4, HEK293 TRPC4beta/mu-opioid (AID 2555;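 active means primary screen hit whose calcium fluorescence ratio, in both repeats, exceeds the weak agonist control mean by 3 SD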); conditions: DAMGO EC20, Fluo-4 calcium flux, at 10 µM; hits give high values
# [5] = target: Short transient receptor potential channel 4 (Mus musculus) (UniProt Q9QUQ5); assay: inhibitors of mouse TRPC4 channel, confirmation, cell-based, Fluo4, HEK293 TRPC4beta/mu-opioid (AID 2636;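 active means calcium signal cut by more than 3 SD below the full-agonist control yet still positive, in both repeats and the earlier primary screen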); conditions: DAMGO, Fluo4 calcium flux, at 10 µM; hits give high values
# [6] = target: Short transient receptor potential channel 4 (Mus musculus) (UniProt Q9QUQ5); assay: inhibitors of mouse TRPC4 channel, confirmation, cell-based, second round, Fluo4, HEK293 TRPC4beta/mu-opioid, 1 µM (AID 2637;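 active means calcium signal ratio cut to more than 3 SD under the fully stimulated control mean yet still positive, in both repeats and the primary screen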); conditions: Fluo4 calcium flux, DAMGO, at 1 µM; hits give high values
# [7] = target: Short transient receptor potential channel 4 (Mus musculus) (UniProt Q9QUQ5); assay: mouse TRPC4 channel activators, dose response, cell-based, HEK293 TRPC4/mu-opioid, Fluo-4 calcium (AID 434937;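 active means primary screen activator hit with a dose response curve and TRPC4 channel activation at any tested dose; inactive means no activation, no dose response, or not a primary hit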)
# [8] = target: Short transient receptor potential channel 4 (Mus musculus) (UniProt Q9QUQ5); assay: TRPC4 positive allosteric modulators, dose response, cell-based, HEK293 TRPC4/mu-opioid, Fluo-4 calcium, EC20 DAMGO (AID 434941;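 active means earlier screen potentiator hit that boosts the TRPC4 ion channel at some dose, with a dose response; inactive means no potentiation, no dose response, or not a prior hit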;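 further: calcium entry triggered by an EC20 dose of DAMGO at the co-expressed mu-opioid receptor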)
# [9] = target: Short transient receptor potential channel 4 (Mus musculus) (UniProt Q9QUQ5); assay: mouse TRPC4 channel inhibitors, dose response, cell-based, HEK293 TRPC4/mu-opioid, Fluo-4 calcium (AID 434942;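 active means primary screen inhibitor hit that blocks the TRPC4 channel at some tested dose, yielding a dose curve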)
# [10] = target: Short transient receptor potential channel 6 (Mus musculus) (UniProt Q61143); assay: inhibition of mouse TRPC6 channel, confirmation, selectivity assay for TRPC4 inhibitor project, cell-based, HEK293, membrane potential dye, duplicate (AID 434948;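 active means active in primary screen and both duplicates, each dropping signal beyond three positive-control SD with fluorescence still positive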); conditions: HEK293 TRPC6, membrane potential dye fluorescence, at 10 µM, stimulated with maximal-effect acetylcholine; hits give high values
# [11] = target: Short transient receptor potential channel 6 (Mus musculus) (UniProt Q61143); assay: activation of mouse TRPC6 channel, confirmation, selectivity assay for TRPC4 activator project, cell-based, HEK293, membrane potential dye, duplicate (AID 434950;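 active means membrane potential signal rise above negative control mean plus 3 SD in both duplicates, also active in the earlier TRPC4 screen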;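 on activation: 0% = buffer only wells and 100% = acetylcholine maximal-effect wells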); conditions: HEK293 TRPC6, membrane potential fluorescence, at 10 µM; hits give high values
# [12] = target: Short transient receptor potential channel 6 (Mus musculus) (UniProt Q61143); assay: TRPC6 potentiation by TRPC4 potentiator hits, confirmation, selectivity assay for TRPC4 potentiator project, HEK293 cells, membrane potential dye, duplicate (AID 434952;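 active means compound raising the membrane signal above positive-control mean plus 3 SD in both repeats, and a primary screen hit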); conditions: HEK293 TRPC6, membrane potential dye fluorescence, at 10 µM, maximal acetylcholine added after compound; hits give high values
# [13] = target: Short transient receptor potential channel 4 (Mus musculus) (UniProt Q9QUQ5); assay: calcium flux activators in TRPC4/5HT1a cells, counter-screen for TRPC4 activator project, cell-based, second counter screen, HEK293 TRPC4/5HT1a, Fluo-4 (AID 434977;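 active means calcium signal rise above buffer-control mean plus 5 SD in both duplicates, and also a hit in the primary screen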;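 on activation: plate controls were assay buffer for no effect and maximal serotonin response for full effect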); conditions: Fluo-4 calcium flux, at 10 µM; hits give high values
# [14] = calcium flux inhibitors in TRPC4/5HT1a cells, confirmation, counter-screen for TRPC4 inhibitor project, cell-based, second counter screen, HEK293 TRPC4/5HT1a, Fluo-4 (AID 434978;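 active means primary screen active whose calcium signal fell more than 3 SD beyond the full-serotonin control mean in both duplicate plates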;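 further: serotonin given first at submaximal then at maximal dose after compound preincubation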); conditions: Fluo-4 calcium flux, at 10 µM, serotonin added to trigger calcium flux; hits give high values
# [15] = system: TRPC4 (mouse), co-expressed with 5HT1a in HEK293; assay: calcium flux potentiators in TRPC4/5HT1a cells, confirmation, counter-screen for TRPC4 potentiator project, cell-based, second counter screen, HEK293 TRPC4/5HT1a, Fluo-4 (AID 434979;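 active means signal rise over 3 SD above mean of control wells given weak agonist, in both repeats and first screen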); conditions: Fluo-4 calcium flux, at 10 µM, serotonin added at its EC20 dose; hits give high values
# [16] = calcium flux activation in mu-opioid HEK293 cells, confirmation, counter-screen for TRPC4 activator project, cell-based, HEK293 mu-opioid receptor line (AID 449723;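 active means hit in primary screen, with calcium signal over 5 SD above buffer well mean in both duplicates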;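 further: counter screen cells carry the mu-opioid receptor alone and lack TRPC4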); conditions: Fluo-4 calcium fluorescence, at 10 µM; hits give high values
# [17] = calcium flux enhancement in mu-opioid HEK293 cells, confirmation, counter-screen for TRPC4 allosteric potentiator project, cell-based, HEK293 mu-opioid receptor line (AID 449724;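 active means calcium signal rise more than 3 SD above the low-dose agonist control mean, in both duplicate plates and the primary screen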); conditions: Fluo-4 calcium flux, at 10 µM, compound added before EC20 DAMGO stimulus; hits give high values
# Sequence of Short transient receptor potential channel 6 (Mus musculus) (Q61143 whole entry, looked up): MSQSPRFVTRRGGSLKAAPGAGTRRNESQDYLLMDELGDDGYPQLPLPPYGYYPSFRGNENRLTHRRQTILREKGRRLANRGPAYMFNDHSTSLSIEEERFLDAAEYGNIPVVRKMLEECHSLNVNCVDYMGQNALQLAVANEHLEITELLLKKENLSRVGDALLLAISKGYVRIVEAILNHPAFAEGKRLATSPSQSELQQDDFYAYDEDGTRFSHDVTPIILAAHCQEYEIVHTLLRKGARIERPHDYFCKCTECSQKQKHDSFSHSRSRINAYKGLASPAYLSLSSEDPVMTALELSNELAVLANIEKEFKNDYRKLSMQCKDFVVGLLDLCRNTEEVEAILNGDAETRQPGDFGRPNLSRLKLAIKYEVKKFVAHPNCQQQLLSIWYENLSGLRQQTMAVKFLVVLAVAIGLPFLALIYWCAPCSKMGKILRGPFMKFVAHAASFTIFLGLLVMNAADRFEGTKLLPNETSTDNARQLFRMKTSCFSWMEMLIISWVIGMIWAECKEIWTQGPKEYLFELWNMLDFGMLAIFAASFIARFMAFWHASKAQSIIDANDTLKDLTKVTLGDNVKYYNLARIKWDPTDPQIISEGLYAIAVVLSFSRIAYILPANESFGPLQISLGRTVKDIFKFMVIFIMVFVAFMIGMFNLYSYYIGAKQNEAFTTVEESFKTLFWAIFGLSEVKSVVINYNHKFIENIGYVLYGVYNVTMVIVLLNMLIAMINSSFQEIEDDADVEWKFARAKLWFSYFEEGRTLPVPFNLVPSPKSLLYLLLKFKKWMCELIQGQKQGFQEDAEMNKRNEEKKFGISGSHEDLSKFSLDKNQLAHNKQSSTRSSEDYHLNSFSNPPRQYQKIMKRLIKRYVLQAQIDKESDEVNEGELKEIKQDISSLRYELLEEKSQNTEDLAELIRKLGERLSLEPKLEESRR
# Sequence of Short transient receptor potential channel 4 (Mus musculus) (Q9QUQ5 whole entry, looked up): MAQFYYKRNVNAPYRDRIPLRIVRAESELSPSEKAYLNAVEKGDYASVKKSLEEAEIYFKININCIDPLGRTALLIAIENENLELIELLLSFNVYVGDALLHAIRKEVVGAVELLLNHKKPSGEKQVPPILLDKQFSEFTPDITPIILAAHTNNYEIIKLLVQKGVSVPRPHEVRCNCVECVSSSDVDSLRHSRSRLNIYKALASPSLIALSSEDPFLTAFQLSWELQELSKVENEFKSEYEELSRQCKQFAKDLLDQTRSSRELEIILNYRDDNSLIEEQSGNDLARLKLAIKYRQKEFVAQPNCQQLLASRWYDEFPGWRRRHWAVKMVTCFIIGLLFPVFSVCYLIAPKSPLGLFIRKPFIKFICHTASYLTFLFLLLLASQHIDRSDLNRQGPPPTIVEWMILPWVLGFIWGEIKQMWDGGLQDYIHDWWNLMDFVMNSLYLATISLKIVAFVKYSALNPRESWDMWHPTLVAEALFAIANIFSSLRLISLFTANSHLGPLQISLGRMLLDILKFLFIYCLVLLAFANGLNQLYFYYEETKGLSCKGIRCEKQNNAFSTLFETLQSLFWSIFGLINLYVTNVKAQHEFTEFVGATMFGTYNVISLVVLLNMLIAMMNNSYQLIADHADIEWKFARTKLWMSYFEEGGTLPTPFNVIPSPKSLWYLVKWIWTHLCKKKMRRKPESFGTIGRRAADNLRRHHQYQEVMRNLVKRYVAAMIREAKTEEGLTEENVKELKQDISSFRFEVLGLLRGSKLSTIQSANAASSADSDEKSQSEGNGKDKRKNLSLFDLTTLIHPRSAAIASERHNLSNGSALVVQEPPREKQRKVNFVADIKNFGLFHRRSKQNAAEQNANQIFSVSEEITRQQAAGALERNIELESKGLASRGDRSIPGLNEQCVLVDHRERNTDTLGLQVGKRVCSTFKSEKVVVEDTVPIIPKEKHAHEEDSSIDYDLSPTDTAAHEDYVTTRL
compound,measurement,setting,value
CCCCC(=O)Nc1cccc2c1C(=O)N(c1ccccc1)C2=O,outcome,[1],inactive
same,outcome,[2],inactive
same,outcome,[3],inactive
same,outcome,[4],inactive
same,outcome,[5],inactive
same,outcome,[6],inactive
same,outcome,[7],inactive
same,outcome,[8],inactive
same,outcome,[9],inactive
same,outcome,[10],inactive
same,outcome,[11],inactive
same,outcome,[12],inactive
same,outcome,[13],inactive
same,outcome,[14],inactive
same,outcome,[15],inactive
same,outcome,[16],inactive
same,outcome,[17],inactive
CCOC(=O)COc1cc(-n2c(=S)[nH]c3ccccc3c2=O)c(Cl)cc1Cl,outcome,[1],inactive
same,outcome,[2],inactive
same,potentiation,[3],8% (active)
same,potentiation,[4],21% (active)
same,outcome,[5],inactive
same,outcome,[6],inactive
same,outcome,[7],inactive
same,outcome,[8],inactive
same,outcome,[9],inactive
same,outcome,[10],inactive
same,outcome,[11],inactive
same,outcome,[12],inactive
same,outcome,[13],inactive
same,outcome,[14],inactive
same,outcome,[15],inactive
same,outcome,[16],inactive
same,outcome,[17],inactive
O=C(OCCCCN1C(=O)c2ccccc2C1=O)c1ccc(S(=O)(=O)N2CCCC2)cc1,outcome,[1],inactive
same,outcome,[2],inactive
same,outcome,[3],inactive
same,outcome,[4],inactive
same,outcome,[5],inactive
same,outcome,[6],inactive
same,outcome,[7],inactive
same,outcome,[8],inactive
same,outcome,[9],inactive
same,outcome,[10],inactive
same,outcome,[11],inactive
same,outcome,[12],inactive
same,outcome,[13],inactive
same,outcome,[14],inactive
same,outcome,[15],inactive
same,outcome,[16],inactive
same,outcome,[17],inactive
CN1CCN(c2ccc(Cl)cc2NC(=O)CC2OC(=O)c3ccccc32)CC1 (stereo not given),outcome,[1],inactive
same,outcome,[2],inactive
same,potentiation,[3],33% (active)
same,potentiation,[4],33% (active)
same,outcome,[5],inactive
same,outcome,[6],inactive
same,outcome,[7],inactive
same,outcome,[8],inactive
same,outcome,[9],inactive
same,outcome,[10],inactive
same,outcome,[11],inactive
same,outcome,[12],inactive
same,outcome,[13],inactive
same,outcome,[14],inactive
same,potentiation,[15],24.4% (active)
same,outcome,[16],inactive
same,outcome,[17],inactive
Cc1noc(C)c1COC(=O)[C@@H](NC(=O)c1ccccc1Cl)C(C)C,outcome,[1],inactive
same,outcome,[2],inactive
same,outcome,[3],inactive
same,outcome,[4],inactive
same,outcome,[5],inactive
same,outcome,[6],inactive
same,outcome,[7],inactive
same,outcome,[8],inactive
same,outcome,[9],inactive
same,outcome,[10],inactive
same,outcome,[11],inactive
same,outcome,[12],inactive
same,outcome,[13],inactive
same,outcome,[14],inactive
same,outcome,[15],inactive
same,outcome,[16],inactive
same,outcome,[17],inactive
Cc1cc(N2CCCCC2)nc(NCc2ccccc2)n1,activation,[1],66% (active)
same,outcome,[2],inactive
same,outcome,[3],inactive
same,outcome,[4],inactive
same,outcome,[5],inactive
same,outcome,[6],inactive
same,outcome,[7],inactive
same,outcome,[8],inactive
same,outcome,[9],inactive
same,outcome,[10],inactive
same,activation,[11],68.5% (active)
same,outcome,[12],inactive
same,activation,[13],19.4% (active)
same,outcome,[14],inactive
same,outcome,[15],inactive
same,activation,[16],29.5% (active)
same,outcome,[17],inactive
C=CCNC(=S)N1CCN(CCN=Cc2c(C)[nH]n(-c3ccc([N+](=O)[O-])cc3)c2=O)CC1,outcome,[1],inactive
same,outcome,[2],inactive
same,outcome,[3],inactive
same,outcome,[4],inactive
same,outcome,[5],inactive
same,outcome,[6],inactive
same,outcome,[7],inactive
same,outcome,[8],inactive
same,outcome,[9],inactive
same,outcome,[10],inactive
same,outcome,[11],inactive
same,outcome,[12],inactive
same,outcome,[13],inactive
same,outcome,[14],inactive
same,outcome,[15],inactive
same,outcome,[16],inactive
same,outcome,[17],inactive
O=C(C1=C[C@H](c2ccc(C(F)(F)F)cc2)C[C@H](OCCCCO)O1)N1CCOCC1,outcome,[1],inactive
same,outcome,[2],inactive
same,outcome,[3],inactive
same,outcome,[4],inactive
same,outcome,[5],inactive
same,outcome,[6],inactive
same,outcome,[7],inactive
same,outcome,[8],inactive
same,outcome,[9],inactive
same,outcome,[10],inactive
same,activation,[11],27.5% (active)
same,outcome,[12],inactive
same,outcome,[13],inactive
same,outcome,[14],inactive
same,outcome,[15],inactive
same,outcome,[16],inactive
same,outcome,[17],inactive
CCN1C(=O)/C(=C\N2CCCc3ccccc32)SC1=S,outcome,[1],inactive
same,outcome,[2],inactive
same,outcome,[3],inactive
same,outcome,[4],inactive
same,outcome,[5],inactive
same,outcome,[6],inactive
same,outcome,[7],inactive
same,outcome,[8],inactive
same,outcome,[9],inactive
same,outcome,[10],inactive
same,outcome,[11],inactive
same,outcome,[12],inactive
same,outcome,[13],inactive
same,outcome,[14],inactive
same,outcome,[15],inactive
same,outcome,[16],inactive
same,outcome,[17],inactive
CN(Cc1ccco1)C(=O)Cn1ncc2c([nH]c3ccccc32)c1=O,outcome,[1],inactive
same,outcome,[2],inactive
same,outcome,[3],inactive
same,potentiation,[4],10% (active)
same,outcome,[5],inactive
same,outcome,[6],inactive
same,outcome,[7],inactive
same,outcome,[8],inactive
same,outcome,[9],inactive
same,outcome,[10],inactive
same,outcome,[11],inactive
same,outcome,[12],inactive
same,outcome,[13],inactive
same,outcome,[14],inactive
same,potentiation,[15],61.1% (active)
same,outcome,[16],inactive
same,outcome,[17],inactive
CC(C)(C)n1nnnc1C(c1ccc(Cl)cc1)N(Cc1cccnc1)Cc1ccco1 (stereo not given),outcome,[1],inactive
same,outcome,[2],inactive
same,outcome,[3],inactive
same,outcome,[4],inactive
same,outcome,[5],inactive
same,outcome,[6],inactive
same,outcome,[7],inactive
same,outcome,[8],inactive
same,outcome,[9],inactive
same,outcome,[10],inactive
same,outcome,[11],inactive
same,outcome,[12],inactive
same,outcome,[13],inactive
same,outcome,[14],inactive
same,outcome,[15],inactive
same,outcome,[16],inactive
same,outcome,[17],inactive
Fc1ccc2c(c1)C(c1ccncc1)=NNC(c1ccc(Cl)cc1)=N2,outcome,[1],inactive
same,outcome,[2],inactive
same,outcome,[3],inactive
same,outcome,[4],inactive
same,outcome,[5],inactive
same,outcome,[6],inactive
same,outcome,[7],inactive
same,outcome,[8],inactive
same,outcome,[9],inactive
same,outcome,[10],inactive
same,outcome,[11],inactive
same,outcome,[12],inactive
same,outcome,[13],inactive
same,outcome,[14],inactive
same,outcome,[15],inactive
same,outcome,[16],inactive
same,outcome,[17],inactive
CCc1nc2ccccc2n1Cc1ccccc1F,outcome,[1],inactive
same,outcome,[2],inactive
same,outcome,[3],inactive
same,outcome,[4],inactive
same,outcome,[5],inactive
same,outcome,[6],inactive
same,outcome,[7],inactive
same,outcome,[8],inactive
same,outcome,[9],inactive
same,outcome,[10],inactive
same,outcome,[11],inactive
same,outcome,[12],inactive
same,outcome,[13],inactive
same,outcome,[14],inactive
same,outcome,[15],inactive
same,outcome,[16],inactive
same,outcome,[17],inactive
CCCCN(C)CCNC(=S)Nc1ccc2nc(N3CCN(CC)CC3)cc(C)c2c1,outcome,[1],inactive
same,outcome,[2],inactive
same,potentiation,[3],11% (active)
same,outcome,[4],inactive
same,outcome,[5],inactive
same,outcome,[6],inactive
same,outcome,[7],inactive
same,outcome,[8],inactive
same,outcome,[9],inactive
same,outcome,[10],inactive
same,outcome,[11],inactive
same,outcome,[12],inactive
same,outcome,[13],inactive
same,outcome,[14],inactive
same,potentiation,[15],18% (active)
same,outcome,[16],inactive
same,outcome,[17],inactive
CC(C)(C)c1ccccc1OCCCCCn1ccnc1,outcome,[1],inactive
same,outcome,[2],inactive
same,outcome,[3],inactive
same,outcome,[4],inactive
same,outcome,[5],inactive
same,outcome,[6],inactive
same,outcome,[7],inactive
same,outcome,[8],inactive
same,outcome,[9],inactive
same,outcome,[10],inactive
same,outcome,[11],inactive
same,outcome,[12],inactive
same,outcome,[13],inactive
same,outcome,[14],inactive
same,outcome,[15],inactive
same,outcome,[16],inactive
same,outcome,[17],inactive
